GLP-1R agonist – agonists of human GLP-1 receptor. 0.007% of 380,000 active. HEK293 GLP-1R CRE-luciferase, luminescence, 4-6 h; cells express a hypersensitive GLP-1R form. Potency, µM (top dose mostly 45.6 µM), hits mostly activators. P43220
Target sequence (P43220 whole entry, looked up): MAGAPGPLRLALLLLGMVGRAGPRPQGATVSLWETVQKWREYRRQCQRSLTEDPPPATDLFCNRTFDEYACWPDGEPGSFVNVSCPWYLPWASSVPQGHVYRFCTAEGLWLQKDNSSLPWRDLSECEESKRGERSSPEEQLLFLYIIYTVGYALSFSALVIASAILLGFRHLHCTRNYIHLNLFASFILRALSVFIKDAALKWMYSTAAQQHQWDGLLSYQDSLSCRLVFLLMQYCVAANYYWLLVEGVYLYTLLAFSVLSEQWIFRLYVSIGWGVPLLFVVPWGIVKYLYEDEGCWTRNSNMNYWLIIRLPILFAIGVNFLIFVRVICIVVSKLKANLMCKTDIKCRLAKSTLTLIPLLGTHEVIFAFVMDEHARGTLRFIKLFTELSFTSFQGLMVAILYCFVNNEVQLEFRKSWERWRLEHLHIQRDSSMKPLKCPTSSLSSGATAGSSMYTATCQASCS
GLP1R inv ag – GLP-1 receptor (human) inverse agonism. HEK293 GLP-1R CRE-luciferase, luminescence, 24 h; GLP-1R form is constitutively active. P43220. Potency, µM (top dose mostly 38.3 µM), most hits filed as inhibitors. 1.6% of 410,000 active; further: nearly all actives have a fitted effect of over 55% in size
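Inverse agonists were sought by their lowering of basal cAMP reporter luciferase output in HEK293 cells stably carrying constitutively active human GLP-1R, after 24 h compound treatment.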
GLP1R cytotox – cytotoxicity counter-screen for GLP-1 receptor inverse agonists. HEK293 cAMP-luciferase reporter cells, luminescence, 24 h. Potency, µM (titrated, usually from 38.3 µM), hits mostly inhibitors. 0.13% of 410,000 active;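 further: loss of luciferase light is scored as toxicity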
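Step one: seed cells (200 cells/uL, DMEM with 10% Nu serum, 1% pen-strep). Step two: 12-hour incubation at 37 deg C. Step three: pin 23 nL compound, incubate 24 hr. Step four: add luciferase reagent, read luminescence 12 min later.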
Of the large screens only hits and unclear results are named; the others gave an inactive call. Only some compounds are listed: those with a hit (about 1.7% of all), similar ones and a draw of the others. The call rests on the fitted dose curve; in most records, active means well fitted curve in the direction sought with a large enough effect; inconclusive means small, poorly fitted or top-dose-only effect, or another doubt; inactive means no such curve, though single readings can be large; an effect the other way counts as inactive or inconclusive.

COc1ccc(C(=O)CSc2nc3ncccc3[nH]2)cc1OC	none
CC(=O)C1=C(O)C(=O)N(c2cc(C(C)(C)C)on2)C1c1ccc(Br)cc1 (stereo not drawn)	GLP1R inv ag 8.9µM
COc1ccc(C2C(C#N)=C(N)Oc3cc4c(cc32)OCO4)cc1 (stereo not drawn)	none
COc1ccc(CN2CCN(Cc3csc(C(C)=O)c3)CC2CCO)c(C)c1C (stereo not drawn)	none
Cc1ccc(/C=C/c2nc3ccccc3c(=O)[nH]2)cc1	GLP1R inv ag inconclusive
CCN(CC)CC1C(=O)N(c2ccc(OC)cc2)C1c1ccccc1 (stereo not drawn)	GLP1R inv ag 10µM
COc1cccc(CNC(=O)c2ccc3c(c2)nc2n3CCC(C)C2)c1OC (stereo not drawn)	none (no result: GLP-1R agonist)
O=C(CN(c1ccc(Cl)cc1)S(=O)(=O)c1ccccc1)N/N=C/c1ccco1	GLP1R inv ag inconclusive
Cc1cccc(C)c1OCCCCN1CCNCC1	GLP1R inv ag inconclusive
NC(N)=N/N=C/c1cccc([N+](=O)[O-])c1O	none
O=c1c2cccnc2n(Cc2cccc(F)c2)c(=O)n1Cc1ccc(F)cc1	GLP1R inv ag inconclusive (no result: GLP-1R agonist)
Cc1nc(N2CCN(C(=O)c3ccco3)CC2)c(C#N)c2c1CCCC2	none
CC(C)Cc1ccc(CC(=O)O)cc1	none (no result: GLP1R inv ag, GLP1R cytotox)
N=c1c2c(n(Cc3ccc(Cl)cc3)c3c1CCC3)CCC2	none
Cn1nnnc1SCCNCc1ccc(OCc2ccccc2)cc1	none
COc1ccc(NC(=O)c2nnn(Cc3nc(-c4cc(OC)c(OC)c(OC)c4)oc3C)c2C)cc1	none
CCOC(=O)C(Cc1ccccc1)NC(=O)CCc1c(C)nc2ncnn2c1C (stereo not drawn)	none
CCCNC(=O)c1cccc(Cn2nc(C)c(Br)c2C)c1	GLP1R inv ag inconclusive
CCCC[C@@H]1CNC(=S)N1CC1CCCCC1	GLP1R inv ag inconclusive
CCCn1nnc(NC(=O)COc2cc(C)ccc2C(C)C)n1	none
CCc1nc2ccc(C(=O)NCCOc3ccc(OC)cc3)cn2c1N(CC)CCOC	none
O=C(N/N=C/c1ccccc1[N+](=O)[O-])c1ccc2c(c1)OCCO2	none
CC(C)(C)c1ccc(OCCn2cc(C(=O)c3ccco3)c3ccccc32)cc1	GLP1R inv ag 7.9µM (no result: GLP-1R agonist)
COc1cc(OC)cc(-c2nnc(SCC(=O)N(Cc3ccccc3)C(C)(C)C)o2)c1	GLP1R inv ag 8.9µM
COc1ccc(N2CCN(C(=O)NC34CC5CC(CC(C5)C3)C4)CC2)cc1	GLP1R inv ag 7.94µM
COc1cc(C(=O)Nc2ccc(-c3cc(C(F)(F)F)nn3-c3ccccc3)cc2)cc(OC)c1OC	GLP1R inv ag 7.94µM (no result: GLP-1R agonist)
Cc1cc(C(=O)NNC(=O)c2ccc(C)c([N+](=O)[O-])c2)c(C)o1	none
CC(=O)C1=C(O)C(=O)N(c2cc(C(C)(C)C)on2)C1c1ccc(C(C)C)cc1 (stereo not drawn)	none
COc1ccccc1NC(=O)Cn1c(=O)n(Cc2nc(C)no2)c(=O)c2cc3c(cc21)OCO3	none (no result: GLP-1R agonist)
Cc1sc2ccccc2c1CNC[C@H]1O[C@@H](n2cnc(C(N)=O)n2)[C@H](O)[C@@H]1O	none
O=C(Nc1cccc(S(=O)(=O)N2CCCCC2)c1)C1CCN(C(=O)c2ccc(Cl)cc2)CC1	GLP1R inv ag inconclusive
CN(C)c1ccc(CNC(=O)CCc2ccc(S(=O)(=O)N3CCCCCC3)cc2)cc1	GLP1R inv ag 11µM
Cc1ccc(NS(=O)(=O)c2ccc(-n3cccn3)cc2)c(C)c1	GLP1R inv ag 10µM
Cc1cc(C)cc(OCC(=O)NC2CCCc3ccccc32)c1 (stereo not drawn)	GLP1R inv ag inconclusive
O=C(Nc1ccc(F)cc1F)Nc1csc2ccccc12	GLP1R inv ag 10µM
CCCCCCCCCCCCN1[C@@H](CC(=O)OC)c2cc(C(F)(F)F)ccc2S1(=O)=O	none
N#Cc1nc(-c2ccc(COc3ccc(Cl)cc3)o2)oc1N1CCCCC1	GLP1R inv ag inconclusive (no result: GLP-1R agonist)
Cc1cc(C)cc(NC(=O)Nc2cc(S(=O)(=O)N(C)C)ccc2C)c1	GLP1R inv ag 10µM
CCC(C(=O)Nc1ccccc1F)n1nc(C)c2c(C)n(-c3ccccc3)nc2c1=O (stereo not drawn)	GLP1R inv ag inconclusive
O=C(O)CCC(=O)Nc1ccc(C(=O)OC2CCCCC2)cc1	none
Cc1csc(NC(=O)CSc2nnc3c4ccccc4nc(C(C)(C)C)n23)n1	GLP1R inv ag inconclusive, GLP1R cytotox 2.5µM
Cc1onc(-c2ccccc2Cl)c1C(=O)NCc1nc(-c2ccc(C(F)(F)F)cc2)no1	GLP1R inv ag 10µM
O=C(Nc1ccc(F)cc1)c1ccc(S(=O)(=O)N2CCCC2)cc1	none
Cc1ccc(S(=O)(=O)c2nc(-c3ccccc3)oc2N2CCCCCC2)cc1	GLP1R inv ag 6.3µM (no result: GLP-1R agonist)
Cc1ccccc1-n1nnnc1SCC(=O)Nc1ccc(S(=O)(=O)N2CCCC2)cc1	GLP1R inv ag 11µM
CN(C)S(=O)(=O)c1ccc2c(c1)nnn2CCNC(=O)Nc1ccc(Br)cc1	none (no result: GLP-1R agonist)
COCCCNC(=S)N/N=C/c1cccc(OC)c1O	GLP1R inv ag 1.1µM, GLP1R cytotox inconclusive
CCN(CC)CCCNc1ncnc2scc(-c3ccc(F)cc3)c12	GLP1R inv ag 7.08µM
Cc1c(N2C(=O)/C(=C/c3ccc(N(C)C)cc3)N(C)C2=S)c(=O)n(-c2ccccc2)n1C	GLP1R inv ag inconclusive, GLP1R cytotox 5.6µM
CCNc1ccc2noc3c2c1C(=O)c1ccccc1-3	GLP1R cytotox inconclusive
O=C(NCc1ccccc1Cl)c1ccc(NC2=NC3CS(=O)(=O)CC3S2)cc1 (stereo not drawn)	none
Cc1ccc(C)c(NC(=O)CCN2CCc3ccccc3C2)c1	GLP1R inv ag 11µM
C[C@@H](C(=O)NCCc1ccccc1)N1C(=O)N2CCc3c([nH]c4ccccc34)[C@@]2(C)C1=O	GLP1R inv ag inconclusive
CCOc1cc(CNCCSc2nnnn2C)cc(Br)c1OCc1ccccc1	GLP1R inv ag 5.6µM
Cc1ccc(-c2nc(S(=O)(=O)c3ccc(C)cc3)c(N3CCCCC3)o2)cc1	none (no result: GLP-1R agonist)
Cc1ccc(NC(NC(=O)c2cccs2)C(Cl)(Cl)Cl)cc1 (stereo not drawn)	GLP1R inv ag inconclusive
CCOC(=O)C1CCN(C(=O)COC(=O)/C=C/c2ccc([N+](=O)[O-])cc2)CC1	none
CCOC(=O)C1=C(CNCc2ccccc2Cl)NC(=O)NC1c1cccc([N+](=O)[O-])c1 (stereo not drawn)	GLP1R inv ag inconclusive
Cc1ccc(Nc2c(-c3ccsc3)nc3c(C)cccn23)cc1	GLP1R inv ag inconclusive (no result: GLP-1R agonist)
COc1ccc(-c2csc3ncnc(NCCCO)c23)cc1	none
Cc1ccc(NC(=O)CSCC(=O)NCCc2ccccn2)c(C)c1	none
Cc1ccc(C(C(=O)NCC2CCCO2)N(Cc2ccccc2)C(=O)c2ccc(-c3ccccc3)[nH]2)o1 (stereo not drawn)	GLP1R inv ag inconclusive
O=C(CN1CCCC1)Nc1ccc(S(=O)(=O)N2CCCCC2)cc1	none
C=C(C)C(=O)Oc1ccc(N=Nc2ccc(C)cc2)ccc1=O	GLP1R cytotox inconclusive

Screening results deposited in PubChem by National Center for Advancing Translational Sciences (NCATS).
